Experimental data reported in PubChem BioAssay AID651724 (National Center for Advancing Translational Sciences (NCATS), 2012).
Screen size: about 340,000 compounds; about 1,700 (0.5%) were called active. About 2% were inconclusive and are not listed. Only a selection was taken, and actives are over-represented in it overall. Values without a mark were called inactive. No stated cut-off is given here; in the data, active means activity change below about -65%; inconclusive means mostly about -30% to -63%; inactive means weaker than that.

The compounds below were run on CtBP / adenovirus E1A interaction (AlphaScreen) (assay: qHTS Assay for Inhibitors of the CtBP/E1A Interaction). Details: AlphaScreen GST-E1A/His-CtBP binding, 1536-well; active compounds read low.
From the text: Carboxyl-terminal binding protein (CtBP) is a co-repressor for many transcription factors. […] Our studies have shown that CtBP is overexpressed in multiple human cancers, including lung, breast, and head and neck cancers. In particular, it is over-expressed in 50% of primary lung cancer and 90% of metastatic lesions. CtBP suppresses epithelial-specific genes as well as genes critical for apoptosis, providing the underlying molecular mechanism for its role in tumorigenesis. […] Based on the above data, we hypothesize that 1) CtBP suppresses the pro-apoptotic and epithelial genes, therefore overexpressed CtBP in human cancer cells increases EMT and cancer survival; 2) decreasing CtBP's function represents a targeted therapy for lung cancer and potentially multiple cancer types. As a co-repressor, CtBP binds to E1A and other transcription factors through a conserved peptide motif to carry out its action. Inhibiting this interaction using small molecules can potentially serve as effective cancer therapeutics.
To this end, we have developed a homogenous AlphaScreen assay targeting the CtBP/E1A interaction. We performed a large scale HTS of the Molecular Libraries Small Molecule Repository (MLSMR) to identify inhibitors of the CtBP/E1A interaction as potential anti-cancer therapeutics. Compounds identified can also be used as chemical probes to better understand the biological functions of CtBP.
NIH Chemical Genomics Center [NCGC]
NIH Molecular Libraries Probe Centers Network [MLPCN]
Assay Submitter (PI): Rui Zhao, University of Colorado Denver
The first step of the 5uL AlphaScreen assay is to dispense assay buffer (50 mM Tris, pH 8.0, 300 mM NaCl, 0.05% BSA, 0.02% Tween 20, 1 mM TCEP) into a Greiner 1536 white solid bottom microtiter plate (789175-F). Five microliters is added to Column 1, 4 uL is added to Column 2 and 3 uL is added to Columns 3 through 48. A 5X protein solution (125 nM GST-E1A protein + 125 nM His-tagged CtBP protein) is mixed and 1 uL is dispensed to Columns 3-48. Using a 1536 pintool, 23 nL of compound is transferred to the assay plate and the plate is incubated with a lid at 37 deg C in the dark for two hours. A solution of 5X AlphaScreen beads is mixed (50 ug/mL Glutathione linked donor beads + Nickel chelated acceptor beads) and 1 uL is dispensed to Columns 2-48. The assay plate is incubated for one hour, with a lid, at 37 deg C in the dark. The plate is read using a Perkin Elmer Envision using an AlphaScreen protocol.
On the % scale 0 is the no-effect control and ±100 the full control effect.

| Structure (SMILES) | activity change |
| --- | --- |
| O=C(/C=C/c1ccccc1)Oc1coc(CSc2ncccn2)cc1=O | -92.2% (active) |
| Cc1cc(C)nc(N/N=C/c2c(CO)cnc(C)c2O)n1 | -85.2% (active) |
| C/C(=N\NC(=O)c1ccccc1F)c1ccccn1 | -97.9% (active) |
| Oc1c(C(c2ccccn2)N2CCOCC2)ccc2cccnc12 (stereo not given) | -81.3% (active) |
| COc1cc(/C=N/NC(=O)CNC(=O)c2ccncc2)ccc1OC(C)=O | -2.8% |
| O=C(CSc1nc2ccccc2o1)N/N=C/c1ccccc1C(=O)O | -92.7% (active) |
| CCc1nc2c(OCc3ccc(C(=O)OC)cc3)cccn2c1N(C)C(=O)C(C)C | 0.85% |
| CCOC(=O)C=Cc1ccc(C(=O)OCC)[nH]1 | 1.94% |
| COc1ccc(CC(=O)NCC(=O)N/N=C/c2cc(Br)ccc2OC)cc1 | -87.6% (active) |
| Cc1cccc(C(=O)C(O)(c2ccccc2)C2CCCCC2=O)c1 (stereo not given) | 3.76% |
| O=C(OCC(=O)N1CCCCCC1)c1cnc(Cl)c(Cl)c1 | -78.7% (active) |
| C/C(=N\Nc1ccc(Cl)nn1)c1ccccc1O | -87.6% (active) |
| CCOc1ccc(-n2c(O)c(/C=N/Nc3nc(C)cc(C)n3)c3ccccc3c2=O)cc1 | -6.77% |
| O=C(COC(=O)c1ccccn1)NNC(=O)c1ccc(Br)cc1 | -15.7% |
| Cn1cc(Cl)c(C(=O)NNC(=S)Nc2cccc(Cl)c2)n1 | -27.4% |
| OC[C@@H]1CN(Cc2ccc(-c3ccccc3)cc2)C[C@H](n2cnc3c(NC4CCCC4)ncnc32)O1 | -10.7% |
| COc1ccc(-c2coc3c(C(=O)NC(C)C)cccc23)c(C)c1 | -12.9% |
| COC(=O)[C@@]12C[C@@H](CC(=O)N3CCC(c4ccccc4)CC3)C(=O)N(Cc3ccccc3)C1=CCC(C)(C)C2 | 0.365% |
| COc1cccc(OCc2cc(/C=N/NC(=O)c3nc(Cl)c(Cl)c(N)c3Cl)ccc2OC)c1 | 7.69% |
| COCCCNc1ccn2nc(-c3ccc(CC(C)C)cc3)cc2n1 | 4.88% |
| O=S1(=O)CCN(Cc2ccccc2)CC1 | 7.73% |
| COc1cccc(CNc2nc(NCc3ccccc3OC)nc3ccsc23)c1 | -7.75% |
| COc1ccc(CC(N)c2csc(NC(=O)Nc3ccc(C(C)C)cc3)n2)cc1 (stereo not given) | -13.2% |

| Structure (SMILES) | activity change |
| --- | --- |
| CCCCC(=O)NC(c1ccc(OC)c(OC)c1)c1ccc2cccnc2c1O (stereo not given) | -94.2% (active) |
| COCC1CCCCN1C(=O)c1cc(COc2ccc(C)c(C)c2)on1 (stereo not given) | -0.436% |
| COc1ccc(C(=O)Nc2c(N)nc(SCC(=O)Nc3ccc(C(C)=O)cc3)[nH]c2=O)cc1 | -2.12% |
| O=C(CC(CC(=O)c1ccccc1)c1ccco1)c1ccccc1 | 4.89% |
| CNc1cncc(-c2ccc(NS(C)(=O)=O)cc2)n1 | 0.0496% |
| Nc1nonc1-n1nnc(C(=O)N/N=C/c2ccccc2O)c1CN1CCCC1 | -92.6% (active) |
| CCN(CC)C(=O)C1=C(C)N(Cc2ccccc2)C(=O)C(CC(=O)NC(c2ccccc2)c2ccccc2)C1 (stereo not given) | -5.91% |
| CCCCn1nnnc1C(c1cc2ccccc2o1)N(C)Cc1ccc(Cl)c(Cl)c1 (stereo not given) | 13.3% |
| CN[C@H]1C[C@H]2c3cc(Oc4ccccc4C)ccc3CCN2C(=O)[C@H]1[C@H](C)O | -12.1% |
| Cc1ccc(NC(=O)CSc2nn3c(=O)c(C)nnc3s2)cc1Cl | -85.4% (active) |
| Cc1cc(Nc2ccc(N3CCOCC3)cc2)c2cccc(C)c2n1 | -16.1% |
| CCOC(=O)c1nc(Nc2ccc(C(=O)OC)cc2)c2ccccc2n1 | -86.6% (active) |
| COc1cccc(NC(=S)NCCCN2CCOCC2)c1 | 5.66% |
| Cc1nnc(N/N=C/c2ccccn2)[nH]c1=O | -90.3% (active) |
| Cc1cc(C(=O)N/N=C/c2ccccn2)c2ccccc2n1 | -14.7% |
| CCc1nc2ccc(C(=O)Nc3cccc(OC)c3)cn2c1N(CCC(C)C)CCN(C)C | -9.75% |
| CCCCC(=O)N(C)c1c(CC)nc2c(OCc3ccc(S(C)(=O)=O)cc3)cccn12 | 0.375% |
| O=C(Nc1ccccc1)Oc1cccc2cccnc12 | -90.3% (active) |
| CCN1CCN(C(c2cccnc2)c2cc(Cl)c3cccnc3c2O)CC1 (stereo not given) | -99.3% (active) |
| COC(=O)c1ccccc1N=NNc1ccc([N+](=O)[O-])cc1 | -2.76% |
| Cc1ccc(-n2c(SCC(=O)NCCC3=CCCCC3)nc3n[nH]c(C)c3c2=N)cc1Cl | -20.7% |
| CCc1ccc(/C=N/NC(=O)c2nnn(-c3nonc3N)c2CN2CCc3ccccc32)cc1 | -23.8% |
| COC(=O)c1ccc(NC(=O)CSc2nc(N)c(NC(=O)c3ccc(Br)o3)c(=O)[nH]2)cc1 | -65.1% (active) |

| Structure (SMILES) | activity change |
| --- | --- |
| CN1OC[C@@H]2CN(S(=O)(=O)c3cccc(C(F)(F)F)c3)[C@H](c3ccc(-c4cc5ccccc5o4)cc3)C[C@@H]21 | -21.8% |
| COc1ccc(NC(=O)CCCNC(=O)Cn2cnc3sc4c(c3c2=O)CCCC4)cc1OC | 20.4% |
| Cc1c(NC(=O)COC(=O)/C=C/c2cccc(F)c2)c(=O)n(-c2ccccc2)n1C | 0.516% |
| Cc1ccc(S(=O)(=O)N2CCC(N3CCCCCC3)CC2)cc1 | -10.9% |
| Cc1ccc(NC(=O)c2nc[nH]c2C(=O)N[C@@H](CCCCNC(=O)OC(C)(C)C)C(=O)OC(C)(C)C)cc1 | -1.82% |
| CCOC(=O)N/N=C/c1cccnc1 | 25.9% |
| CCCC/C=C/c1cccc2nncn12 | 2.58% |
| CCOC(=O)c1ccc(Nc2cc3ccccc3c(=O)[nH]2)cc1 | 2.43% |
| CCCCCNC(=O)Cc1ccc(OC)cc1 | 12.5% |
| COC(=O)[C@@]12C[C@@H](CC(=O)NCc3cccc(C(F)(F)F)c3)C(=O)N(Cc3ccco3)C1=CCC(C)(C)C2 | -3.58% |
| Cc1cccc(C)c1NC(=S)N1CCCCCC1 | 3.43% |
| O=S(=O)(Nc1ccc2nc(-c3ccco3)[nH]c2c1)c1ccccc1 | -18.3% |
| O=C(NCc1cccnc1)c1cc(C2CCCN(C(=O)CCCc3ccccc3)C2)on1 (stereo not given) | 0.406% |
| CCCCCNC(=O)C1C(=O)Nc2ccccc2C(=O)N1C(C)(C)C (stereo not given) | -0.209% |
| O=C(NCCOc1ccccc1)c1ccccc1F | 0.486% |
| COc1cc(OC)c(/C=N/NC(=O)c2ccc([N+](=O)[O-])cc2)cc1Br | -0.151% |
| Cc1cc(Nc2ccc(C(=O)N3CCCCC3)cc2)c2cccc(C)c2n1 | 1.83% |
| Cc1cc(Cl)ccc1-c1nc(NCCN(C)C)nc2ccsc12 | -3.67% |
| CCCOc1ccc(F)cc1-c1cc(C(=O)NCc2ccc(F)cc2)[nH]n1 | 0% |
| CCCOc1ccc(F)cc1-c1cc(C(=O)Nc2ccc(F)c(Cl)c2)[nH]n1 | 2.38% |
| CCOC(=O)N1CCN(C(c2ccnc3ccccc23)c2nnnn2-c2c(C)cccc2C)CC1 (stereo not given) | 0% |
| O=C(COc1ccccc1F)NC1CC1 | 8.72% |
| Cc1ccc(C(=O)Oc2coc(CSc3nnc(NC(=O)c4cccs4)s3)cc2=O)cc1C | -16.7% |

| Structure (SMILES) | activity change |
| --- | --- |
| CCCCCCCCN1C(=O)[C@H](CC(=O)NCc2cccc3ccccc23)C[C@@]2(C(=O)OC)CCCCC=C12 | -7.91% |
| COc1ccc2cc1Oc1ccc(cc1)C[C@H]1c3cc(c(OC)cc3CCN1C)Oc1c(O)c(OC)cc3c1[C@H](C2)N(C)CC3 | -4.43% |
| COc1ccc(-c2ccc(CN3C(CC(C)C)C(=O)N(Cc4cn(CC5CCCCC5)nn4)CCS3(=O)=O)cc2)cc1 (stereo not given) | -0.831% |
| COc1cccc(/C=N/Nc2ccc(S(=O)(=O)Nc3ccccc3C(=O)O)cc2[N+](=O)[O-])c1O | -15.4% |
| O=[N+]([O-])c1ccccc1S(=O)(=O)Nc1cccc2cccnc12 | -78.7% (active) |
| CC1CCCC(NC(=O)COC(=O)c2ccccc2C(=O)N(C)C2CCCCC2)C1C (stereo not given) | -2.61% |
| CC(C)(C)OC(=O)NCCCCCNC(=O)c1nc[nH]c1C(=O)NCc1ccccc1 | 4.97% |
| Cc1ccc(Nc2ncnc3c2cnn3C)c(C)c1 | 3.32% |
| CCc1cc(=O)oc2c(C)c(OCC(=O)NCCN3CCOCC3)ccc12 | -6.07% |
| O=C(COc1ccccc1F)Nc1nc(-c2ccccn2)cs1 | -89% (active) |
| CCOC(=O)[C@]12CCCC=C1N(CCC1=CCCCC1)C(=O)[C@H](CC(=O)N1CCN(C(=O)c3ccco3)CC1)C2 | -6.31% |
| CCOc1cc2ccccc2cc1C(=O)Nc1ccccn1 | -7.02% |
| Cc1ccccc1S(=O)(=O)NC(=O)C1(C)CCN1C(=O)C1(c2ccc(Cl)cc2)CC1 (stereo not given) | 9.59% |
| C[C@H]1CN([C@@H](C)CO)S(=O)(=O)c2ccc(Br)cc2O[C@H]1CN(C)C(=O)c1cnccn1 | 0.784% |
| Oc1ccc(-c2nc3ccccc3nc2-c2ccc(O)cc2O)c(O)c1 | -12.2% |
| COc1ccccc1N1CCN(/N=C/c2ccc(O)cc2O)CC1 | -7.8% |
| O=C(NCc1ccc(F)cc1)c1cc(C2CCCCN2C(=O)c2cccs2)on1 (stereo not given) | 4.5% |
| CN(C)C(CNC(=O)c1cc(Br)c(Br)s1)c1ccco1 (stereo not given) | 0.728% |
| O=C(Nc1ccccc1)/C(=C\c1ccco1)NC(=O)c1ccco1 | 0.317% |
| COc1ccc([C@H]2CC(=O)C[C@@H](CCn3cc(CC4CCCC4)nn3)O2)cc1 | -3.9% |
| COc1c(O)ccc2c1CN1CCc3cc4c(cc3C1C2)OCO4 (stereo not given) | -66.6% (active) |
